Assay outcomes from PubChem BioAssay.
CHT inh: inhibitors of human choline transporter CHT | High affinity choline transporter 1 (Homo sapiens), Q9GZV3 | B-score at 10 µM | hit rate 0.86% among 310,000 | CHT-expressing cells, membrane potential dye, choline response; stronger effect = lower value;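 active = B-score over 3 SD under the library average, and starting fluorescence ratio not unusually high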;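 note: choline stimulus applied at its EC90 after an EC20 pre-addition; B-score computed on integrated fluorescence ratio after choline addition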
TMEM16A inh: TMEM16A chloride channel inhibitors, primary screen, cell-based, HTS. Anoctamin-1 (Mus musculus), Q8BHY3. normalized B-score (activity score, 25-100; higher = stronger inhibition) at 10 µM. hit rate 1.2% among 310,000. AID 588511, 2011. HEK293 TMEM16A/YFP iodide influx fluorescence, ionomycin;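 active = ratio plate-corrected score three or more library SD toward inhibition, starting fluorescence score within five deviations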;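 note: score derived from kinetic fluorescence span divided by baseline fluorescence per well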
CHT PAM: CHT positive allosteric modulators, primary screen, cell-based, membrane potential dye, choline EC20 | B-score at 10 µM | CHT-expressing cells; stronger effect = higher value; LV-AA mutant CHT in HEK293 cells | hit rate 0.49% among 310,000;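 active = initial fluorescence not abnormally high and integrated response B-score, plate-corrected, over 3 SD above library mean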
TMEM16A act: TMEM16A chloride channel activators or potentiators, primary screen, cell-based, HTS | B-score at 10 µM | HEK293 TMEM16A/YFP-H148Q/I152L, iodide quench fluorescence; stronger effect = lower value | Anoctamin-1 (Mus musculus), Q8BHY3 | AID 623877, 2012 | hit rate 0.3% among 340,000;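 active = fluorescence-ratio B-score plate-corrected deviation score at least 3 library SD below zero, with starting fluorescence score within 5 deviations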;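 note: channel opened by trigger with iodide after compound preincubation; score built on the fluorescence ratio of max minus min over baseline; more negative score means more quench and so TMEM16A activation or potentiation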
TMEM16A reconf: TMEM16A chloride channel inhibitors, confirmation, cell-based, re-confirmation; shares compounds with TMEM16A inh; HEK293 TMEM16A/YFP-H148Q, iodide quench fluorescence; ionomycin added to raise cell calcium; inhibition, % at 10 µM; hit rate 39% among 2,300;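 active = mean duplicate percent inhibition, scaled so buffer wells are 0 and the reference blocker 100, over three buffer SD above buffer mean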
TMEM16A Ca cntr: calcium mobilization in TMEM16A/YFP HEK293 cells, confirmation, counter-screen for TMEM16A inhibitor project; shares compounds with TMEM16A inh; Fluo4 calcium mobilization; calcium response (% of ionomycin), % at 10 µM; hit rate 2% among 2,300; AID 652231, 2013;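 active = duplicate-averaged calcium signal over 20% of the ionomycin maximum, relative to buffer baseline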;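 note: each well's signal is peak minus trough fluorescence divided by its pre-addition baseline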
Parental YFP cnt: iodide YFP quench changes in parental YFP-HEK293, counter-screen for TMEM16A inhibitor project, cell-based; 2,300 tested, under 10 active; ionomycin; shares compounds with TMEM16A inh; YFP ratio F(max-min)/F0 at 10 µM; AID 652233, 2013;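 active = yellow fluorescent protein signal ratio exceeding the buffer control mean by over 5 SD of those controls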;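 note: ratio is mean of duplicate wells from kinetic YFP trace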
ClC-1 rat inh: ClC-1 chloride channel inhibition, selectivity assay for TMEM16A inhibitor project, cell-based, voltage-dependent ClC-1; shares compounds with TMEM16A inh; CHO ClC-1-YFP, iodide influx fluorescence quench; iodide control reads 0, buffer control 100; ratio percent, % at 10 µM; 2,300 tested, under 10 active;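 active = duplicate-mean ratio percent above the mean of iodide-only control wells, which defines zero, plus 5 of their SD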;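 note: higher percent means stronger block of ClC-1 iodide influx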
Target sequence (P35524 whole entry, looked up): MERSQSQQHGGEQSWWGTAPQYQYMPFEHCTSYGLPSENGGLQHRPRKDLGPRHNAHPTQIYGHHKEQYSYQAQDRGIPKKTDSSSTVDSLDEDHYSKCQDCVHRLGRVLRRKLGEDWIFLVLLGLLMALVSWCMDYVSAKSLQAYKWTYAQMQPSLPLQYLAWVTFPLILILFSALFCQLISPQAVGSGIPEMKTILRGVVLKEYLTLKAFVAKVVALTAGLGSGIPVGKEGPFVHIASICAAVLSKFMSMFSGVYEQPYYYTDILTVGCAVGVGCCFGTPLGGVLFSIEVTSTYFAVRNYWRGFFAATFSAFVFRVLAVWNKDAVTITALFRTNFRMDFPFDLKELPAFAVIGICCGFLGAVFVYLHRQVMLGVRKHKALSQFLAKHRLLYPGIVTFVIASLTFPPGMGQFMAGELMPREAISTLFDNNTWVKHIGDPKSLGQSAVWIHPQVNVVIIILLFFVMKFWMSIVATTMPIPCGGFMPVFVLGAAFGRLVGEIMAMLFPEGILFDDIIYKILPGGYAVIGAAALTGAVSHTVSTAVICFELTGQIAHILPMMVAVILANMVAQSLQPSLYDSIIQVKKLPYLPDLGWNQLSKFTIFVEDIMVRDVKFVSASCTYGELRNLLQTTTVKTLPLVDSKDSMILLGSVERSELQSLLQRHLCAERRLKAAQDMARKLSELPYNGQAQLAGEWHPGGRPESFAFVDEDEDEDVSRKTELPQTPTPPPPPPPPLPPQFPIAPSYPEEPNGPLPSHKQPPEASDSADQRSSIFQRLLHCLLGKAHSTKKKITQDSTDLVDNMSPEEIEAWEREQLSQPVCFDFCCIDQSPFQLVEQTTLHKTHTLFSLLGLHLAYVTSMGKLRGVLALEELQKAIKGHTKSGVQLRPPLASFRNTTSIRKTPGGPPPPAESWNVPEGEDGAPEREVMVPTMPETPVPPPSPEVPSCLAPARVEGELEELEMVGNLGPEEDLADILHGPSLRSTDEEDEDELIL
Numbers stand for hits; . = inactive; / = no result given. Hits are enriched below; roughly 2.4% of the tested compounds scored in any of these assays.

SMILES | CHT inh | TMEM16A inh | CHT PAM | TMEM16A act | TMEM16A reconf | TMEM16A Ca cntr | Parental YFP cnt | ClC-1 rat inh
CC(=O)c1ccc(S(=O)(=O)N2CCN(C(=O)c3ccc(-n4nc(C)c(Cl)c4C)cc3)CC2)cc1 | / | / | / | . | / | / | / | /
CC(C)CN(C(=O)COC(=O)/C=C/c1ccc(Cl)c(Cl)c1)c1c(N)n(Cc2ccccc2)c(=O)[nH]c1=O | / | / | / | . | / | / | / | /
Cc1cc(C(C)(C)C)nc2[nH]n(-c3ccccc3)c(=O)c12 | . | . | . | . | / | / | / | /
Cc1ccc(C(=O)Nc2ccc(C)c(S(=O)(=O)Nc3ccccc3Cl)c2)s1 | . | 100 | . | . | . | . | . | .
COc1ccc(CCC(=O)N2CCc3ccccc32)cc1 | . | . | . | . | / | / | / | /
CC(=O)NCCC(Cc1ccccc1)c1ccco1 (configuration not stated) | . | 100 | . | . | . | . | . | .
Fc1ccc(-c2nc3ccccc3[nH]2)cc1 | . | . | . | . | / | / | / | /
Cc1cc(C)c(NC(=O)Cn2c([N+](=O)[O-])cnc2C)c(C)c1 | . | . | . | . | / | / | / | /
CC(OC(=O)CCc1nc2ccccc2c(=O)[nH]1)C(=O)c1ccc(C(C)(C)C)cc1 (configuration not stated) | . | 100 | . | . | 28% | . | . | .
C/C(CC1CC2=C(CC1(C)C)C(C)(C)CCC2)=N\NC(N)=S (configuration not stated) | . | 25 | . | . | . | 26% | . | .
N#Cc1c(CSCC(=O)O)cc(=O)n2c1[nH]c1ccccc12 | . | . | . | . | / | / | / | /
CC1=CC(C)(C)N2C(=O)C3(SCC(=O)N3c3ccc(F)cc3)c3cc(C)cc1c32 (configuration not stated) | . | 100 | . | . | 20% | . | . | .
O=C(Cn1[nH]c(=O)c2ccccc2c1=O)OCC(=O)N1CCCc2ccccc21 | . | . | . | . | / | / | / | /
NC(=O)c1ccc(Cn2c(C(=O)c3cc(Cl)c(N)c(Cl)c3)c3ccccc3[n+]2[O-])cc1 | . | . | . | . | / | / | / | /
O=C(CCC1CCCC1)c1c(O)c2ccccc2oc1=O | . | 100 | . | . | 34.0% | 58.5% | . | .
CCN(CC)CCCC(C)Nc1nccc2cccc(Cl)c12 (configuration not stated) | / | / | / | . | / | / | / | /
Cc1cccc(N2CCN(C(=O)Cn3sc4nc(C)cc(C)c4c3=O)CC2C)c1 (configuration not stated) | . | . | . | . | / | / | / | /
Cc1cccc(OCCCSc2nc3ccc(C)cc3[nH]2)c1 | . | 100 | . | . | 33% | . | . | .
CCOc1cc(CNc2ccccc2)cc(Br)c1OCC(=O)NC(C)(C)C | . | 25 | . | . | . | . | . | .
COc1cc(SC)ccc1C(=O)NCc1ccc(C)cc1 | . | . | . | . | / | / | / | /
Cc1ccc(NC(=O)c2ccc(CN3CCc4ccccc4C3)cc2)cc1 | . | 25 | . | . | . | . | . | .
C=CCn1c(SCC(=O)c2cccs2)nc2sc(CC)cc2c1=O | . | 100 | . | . | 64.5% | . | . | .
COc1ccc2sc(-c3ccccc3OC)c(-c3ccc4c(c3)OCCO4)c2c1 | / | / | / | . | / | / | / | /
CC1Oc2ccccc2N(CC(=O)NCCN2CCOCC2)C1=O (configuration not stated) | . | . | . | . | / | / | / | /
COc1cccc(-c2nc(NC(C)C)c3ccccc3n2)c1O | . | . | . | . | / | / | / | /
SMILES | CHT inh | TMEM16A inh | CHT PAM | TMEM16A act | TMEM16A reconf | TMEM16A Ca cntr | Parental YFP cnt | ClC-1 rat inh
COc1ccc(C(=O)c2sc(Nc3ccccc3)nc2C)cc1 | . | . | . | . | . | . | . | .
Cc1cc(OCC(=O)Nc2ccncc2)ccc1Br | . | 100 | . | . | . | . | . | .
Cc1ccccc1N(CC(=O)NC(C)(C)C)C(=O)CCC(=O)Nc1nccs1 | . | . | . | . | / | / | / | /
COc1ccc(CN2CCN(S(=O)(=O)c3ccc(C)cc3)CC2)cc1Br | . | . | . | . | / | / | / | /
Clc1ccc2[nH]c3c(N4CCC5(CC4)OCCO5)ncnc3c2c1 | . | 100 | . | / | 44% | . | . | .
O=C(OCC(=O)N1CCCc2ccccc21)c1ccc(Cl)nc1 | . | . | . | . | / | / | / | /
O=C(CSc1nc2ncc(Br)cc2[nH]1)Nc1ccccc1-c1ccccc1 | . | 100 | . | . | . | . | . | .
CCC1Sc2ccccc2N(CC(=O)NCCC2=CCCCC2)C1=O (configuration not stated) | . | . | . | . | . | . | . | .
CCC(C)(C)C(=O)Nc1ncc(S(=O)(=O)c2ccc([N+](=O)[O-])cc2)s1 | . | 25 | . | . | 28.5% | . | . | .
COc1cc2c(cc1OC)C(SC)=NC1(CCCC1)C2 | . | . | . | . | / | / | / | /
O=[N+]([O-])c1ccccc1S(=O)(=O)N1CCc2ccccc2C1 | . | . | . | . | / | / | / | /
O=C(/C=C/Nc1ccc(Br)cc1F)c1ccccc1 | . | . | . | . | / | / | / | /
Cc1nc(CN(C)C(=O)c2cc(COc3ccc4ncccc4c3)on2)cs1 | . | 100 | . | . | 18% | . | . | .
C=C(C)C(=O)Nc1ccc(OC(F)(F)C(F)F)c(NC(=O)C(=C)C)c1 | . | . | . | . | / | / | / | /
Cc1ccc(N/C(N)=N/c2nc(C)cc(N3CCCCC3)n2)c(C)c1 | . | 100 | . | -6.3 | 62% | . | . | .
Cc1ccc(-n2c(SCC(N)=O)nc3c(c2=O)C2(CCCC2)Cc2ccccc2-3)cc1 | . | 25 | . | . | 39.0% | . | . | .
CCN(Cc1ccccc1)C(=O)c1[nH]c2ccc(OC)cc2c1C | / | / | / | . | / | / | / | /
c1ccc2c(c1)[nH]c1c(N3CCSCC3)ncnc12 | . | 25 | . | . | 28% | . | . | .
CN(C)c1nccc(N(Cc2ccccc2)Cc2ccccc2)c1C#N | . | 25 | . | . | . | . | . | .
C=CCC1(CC=C)CCCN1C(=O)C1CCC(=O)N(CCc2ccc(Cl)cc2)C1 (configuration not stated) | . | . | . | . | / | / | / | /
COc1cc(C)ccc1OCC(=O)Nc1nnc(C2CC2)s1 | / | / | / | . | / | / | / | /
CCOC(=O)C1=C(N)Oc2cc(O)ccc2C1c1cccnc1 (configuration not stated) | . | 100 | . | . | 30% | . | . | .
